Reference: PubChem BioAssay AID489043 (National Center for Advancing Translational Sciences (NCATS), 2010)
Records with an inconclusive call do not appear. Active and inactive are the calls of the source. Calls follow the shape of the dose curve; as a rule, active = well fitted activation curve with a large enough effect; inconclusive = small, poorly fitted or top-dose-only effect; inactive = flat fitted curve, though single readings scatter.

target: Relaxin receptor 2 (Homo sapiens) (UniProt Q8WXD0); experiment: qHTS Assay for Agonists of the Relaxin Receptor RXFP1: RXFP2 Hit Validation; settings: HEK293 RXFP2 cAMP TR-FRET, 30 min; series mostly up to 115 µM; activation: at the top concentration; also: nearly all actives have a fitted effect of over 65% in size
Sequence (Q8WXD0 whole entry, looked up): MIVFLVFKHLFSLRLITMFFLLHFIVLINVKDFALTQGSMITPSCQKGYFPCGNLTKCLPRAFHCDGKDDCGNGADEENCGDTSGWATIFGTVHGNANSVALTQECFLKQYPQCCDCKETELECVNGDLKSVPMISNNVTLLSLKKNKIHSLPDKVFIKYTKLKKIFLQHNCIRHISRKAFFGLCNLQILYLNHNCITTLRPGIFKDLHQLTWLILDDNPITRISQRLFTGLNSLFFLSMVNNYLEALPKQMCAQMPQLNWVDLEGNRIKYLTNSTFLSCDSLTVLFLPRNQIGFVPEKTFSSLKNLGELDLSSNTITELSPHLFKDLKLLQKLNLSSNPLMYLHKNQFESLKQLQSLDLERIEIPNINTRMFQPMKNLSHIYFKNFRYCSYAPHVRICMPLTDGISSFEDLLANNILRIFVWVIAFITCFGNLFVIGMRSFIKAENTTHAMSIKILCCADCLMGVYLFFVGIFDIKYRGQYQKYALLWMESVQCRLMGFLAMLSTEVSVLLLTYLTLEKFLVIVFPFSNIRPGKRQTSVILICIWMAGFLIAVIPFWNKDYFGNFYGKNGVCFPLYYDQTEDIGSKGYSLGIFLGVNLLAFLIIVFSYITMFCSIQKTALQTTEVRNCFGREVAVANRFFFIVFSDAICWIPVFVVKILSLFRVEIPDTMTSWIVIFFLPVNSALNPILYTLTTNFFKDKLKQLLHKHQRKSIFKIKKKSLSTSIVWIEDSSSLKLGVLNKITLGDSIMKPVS
Procedure, shortened: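 Selectivity counter-assay for cAMP accumulation: RXFP2-HEK293 cells given compounds with Ro 20174 for 30 min at 37C, then lysed for TR-FRET cAMP detection. Data scaled to 29 nM porcine relaxin (100%); Hill-equation EC50.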
Potency is read from the fitted curve at half-maximal effect.

Compound	activation	Potency
Cc1ccc(CN(C)C(=O)c2ccc3c(c2)NC(=O)CS3)o1	-25.2% (inactive)	
Cc1noc(NS(=O)(=O)c2ccc(N3Cc4ccccc4C3=O)cc2)c1C		11.9 µM (active)
O=C(Nc1ccc(Cl)cc1)Nc1ccccc1Sc1ncc([N+](=O)[O-])s1	9.11% (inactive)	
O=C(CCc1nnc2ccc(NCCCN3CCCC3=O)nn12)NCc1ccccc1Cl	8.46% (inactive)	
CCc1cc2c(=O)nc3n(c2s1)Cc1ccccc1/C3=C(/O)c1cccc([N+](=O)[O-])c1		6.16 µM (active)
COc1cccc(CNC(=O)c2ccc(CS(=O)Cc3ccc(C)cc3)o2)c1 (configuration not stated)	1.23% [at 44.7 µM] (inactive)	
O=C(Nc1ccccc1C(=O)NCCc1ccccc1)c1ccco1	0.452% [at 125 µM] (inactive)	
CC(=O)Nc1ccc(NC(=O)CSc2ccc3nnc(-c4ccccn4)n3n2)cc1	27% [at 44.7 µM] (inactive)	
CCN(CC)C(=O)c1cc(Cl)ccc1NC(=O)c1ccco1	-3.03% [at 125 µM] (inactive)	
CCn1c(SCC(=O)Nc2ccc(NC(C)=O)cc2)nc2c1c(=O)n(C)c(=O)n2C		27.5 µM (active)
Cn1c2ccccc2c2nnc(SCC(=O)Nc3cccc(C(=O)O)c3)nc21		30.9 µM (active)
O=C(Nc1ccccc1C(=O)Nc1ccccc1C(=O)NCc1ccco1)c1ccco1		inactive
CC(C)c1ccccc1NC(=O)c1ccccc1NC(=O)C1CCCCC1	3.66% [at 125 µM] (inactive)	
Cc1cc(C)nc(/N=C(\N)Nc2ccc(S(=O)(=O)Nc3nccc(C)n3)cc2)n1		34.6 µM (active)
Cn1c(=O)c2c(ncn2CC(=O)NC2CCCCC2)n(C)c1=O		48.9 µM (active)
COc1ccc(C(=O)Nc2ccc(Cl)cc2C(=O)NCc2ccco2)cc1		42.1 µM (active)

Compound	activation	Potency
CN1CCN(C(=O)CCc2nnc3ccc(N4CCC5(CC4)OCCO5)nn23)CC1	25.3% (inactive)	
CN(CC(=O)Nc1ccccc1Cl)C(=O)COC(=O)Cc1c(F)cccc1Cl	0.312% [at 44.7 µM] (inactive)	
COc1ccc(Nc2ncc(C#N)c(N)n2)c(OC)c1	2.09% (inactive)	
CC(=O)Nc1c2c3c(cccc3n(C)c1=O)C(=O)c1ccccc1-2	20.1% [at 44.7 µM] (inactive)	
Cc1cc(Br)c2nc3c(c(C(=O)O)c2c1)CCCCC3		1.94 µM (active)
Cc1c(CCOC(=O)c2cc([N+](=O)[O-])ccc2Cl)sc[n+]1CCCCS(=O)(=O)[O-]	8.95% (inactive)	
N#C/C(=C/c1ccc(OCc2ccccc2)cc1)C(=O)NC1CCCCC1	12.7% [at 44.7 µM] (inactive)	
COc1ccc(S(=O)(=O)N2CCOCC2)cc1NC(=O)CSc1nnc2ccccn12		6.15 µM (active)
COc1ccc(NC(=O)CCCc2nnc3n(C)c(=O)c4sccc4n23)cc1		34.6 µM (active)
Cc1ccc2[nH]c3c(=S)nc[nH]c3c2c1		6.9 µM (active)
C=CCSc1nc2c(c(=O)[nH]1)C(C(C)C)C(C#N)=C(N)O2 (configuration not stated)		43.6 µM (active)
Cc1cccc(-c2nnc(SCC(=O)NC3CC3)n2C)c1	-25.5% (inactive)	
COc1cccc(C(=O)CSc2nnc(-c3cc(OC)cc(OC)c3)o2)c1		10.9 µM (active)
COc1ccc(Cl)cc1-c1n[nH]c(=S)o1		4.88 µM (active)
Cn1c(=O)c2sccc2n2c(CCCC(=O)NCc3ccco3)nnc12		34.6 µM (active)
CCCN(CCC)S(=O)(=O)c1cc(CN2C(=O)c3cccnc3C2=O)ccc1OC		24.5 µM (active)
